Results filed as inconclusive are left out. Calls of active or inactive are those of the source. Unless noted, calls follow the shape of the dose curve; as a rule, active = well fitted curve in the direction sought with a large enough effect in the repeat runs; inconclusive = weak or mixed curves; inactive = no such curve, though single readings can be large; an effect the other way counts as inactive or inconclusive.
Tests used:
[1] = qHTS assay to identify small molecule antagonists of the estrogen related receptor (ERR) signaling pathway - cell viability counter screen (AID 1224818);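 also: series mostly up to about 46 µM; viability measured after 17.5 h of compound exposure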
How it was run: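 Cytotoxicity counter screen: fluorescence from CellTiter-Fluor, added after 17.5 h compound exposure at 37 C and read 30 min later. ERR cell line seeded at 2,000 cells/well, preincubated 6 h before dosing.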

[2] = qHTS assay to identify small molecule antagonists of the estrogen related receptor (ERR) signaling pathway (AID 1224819;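 also: luminescence from an ERR-driven luciferase reporter measured with One-Glo reagent; series mostly up to about 46 µM; nearly all actives have a fitted effect of over 50% in size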)
How it was run: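 LOPAC library screened for antagonism as reduced One-Glo luminescence in ERR reporter cells (2,000/well). Compounds were added after 6 h pre-incubation and left 18 h at 37C; reading followed a 30 min room-temperature reagent step.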

[3] = qHTS assay to identify small molecule agonists of the estrogen related receptor (ERR) signaling pathway (AID 1224820)
How it was run: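 Following a 6 h settling period, 2,000 ERR cells per well receive DMSO-dissolved compounds by pin tool and incubate 18 h at 37 C; agonist activity is scored from One-Glo luminescence read 30 min post-addition.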

[4] = tested on: estrogen-related receptor alpha (ERRalpha) with PGC-1alpha coactivator, human; experiment: qHTS assay to identify small molecule antagonists of the estrogen related receptor signaling pathway with the pleiotropic PPARgamma coactivator (PGC) (AID 1224821; calls by dose curve;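 also: series mostly up to about 46 µM; lower luminescence signal means antagonism of PGC/ERR signalling; nearly all actives have a fitted effect of over 50% in size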)
How it was run: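 Screening used NTP's PGC/ERR cells, dosed via pin tool with compound in DMSO alongside positive and negative controls. After 18 h at 37 C, One-Glo reagent sat 30 min at room temperature before luminescence detection.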

[5] = qHTS assay to identify small molecule antagonists of the estrogen related receptor signaling pathway with the pleiotropic PPARgamma coactivator (PGC) cell viability counter screen (AID 1224822; also: series mostly up to about 46 µM)
How it was run: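 Viability counter-screen read by fluorescence intensity after 30 min with CellTiter-Fluor at 37 C; PGC/ERR reporter cells were exposed to compounds for 17.5 h at 37 C following a 6 h preincubation.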

[6] = qHTS assay to identify small molecule agonists of the estrogen related receptor signaling pathway with the pleiotropic PPARgamma coactivator (PGC) (AID 1224823)
How it was run: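 In this quantitative high-throughput screen, an 18 h, 37 C treatment of PGC/ERR cells with compounds in DMSO preceded a One-Glo luminescence read taken after 30 min at room temperature.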

[7] = qHTS assay for small molecule agonists of the p53 signaling pathway (AID 651631; calls by dose curve; also: nearly all actives have a fitted effect of over 15% in size)
How it was run: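 Read-out is beta-lactamase FRET fluorescence measured 2 h after substrate addition at room temperature, in HCT-116 cells with a p53 response element-driven reporter exposed to compounds for 16 h at 37 °C.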

[8] = qHTS assay for small molecule agonists of the p53 signaling pathway - cell viability (AID 651633; calls by dose curve;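 also: p53RE-bla HCT reporter cells with a stable beta-lactamase p53 reporter; series mostly up to about 83 µM; nearly all actives have a fitted effect of over 30% in size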)
How it was run: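 p53RE-bla cells were treated with compound for 16 hours at 37 C. Cytotoxicity was then measured as CellTiter-Glo luminescence after 30 min at room temperature.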

[9] = qHTS assay for small molecules that induce genotoxicity in human embryonic kidney cells expressing luciferase-tagged ATAD5 - cell viability (AID 651634; calls by dose curve; also: nearly all actives have a fitted effect of over 25% in size)
How it was run: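 Cytotoxicity counter-readout: after 15.5 hr compound treatment at 37C, live-cell protease activity in ATAD5-luciferase HEK293T cells measured by CellTiter-Fluor fluorescence, 30 min development at 37C.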

[10] = qHTS assay for small molecule disruptors of the mitochondrial membrane potential - cell viability (AID 720634; calls by dose curve;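 also: human HepG2 liver cancer cells; series mostly up to about 83 µM; nearly all actives have a fitted effect of over 20% in size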)
How it was run: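 Cytotoxicity was quantified from ATP content by CellTiter-Glo luminescence in the same wells as the MMP dye read-out. HepG2 (2,000 cells/well) were plated overnight and exposed to compounds for 1 hr at 37 C.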

[11] = qHTS assay to test for compound auto fluorescence at 590 nm (red) in HepG2 cells (AID 720674)
How it was run: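 HepG2 cells, 2,000 per well in MEM with 10% FBS, attached overnight at 37 C, then got 23 nL compound or DMSO. After 1 hr at 37 C, 5% CO2, red fluorescence was read at 540/590 nm against Rose Bengal sodium as reference.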

[12] = qHTS assay to test for compound auto fluorescence at 460 nm (blue) in HEK293 cells (AID 720678)
How it was run: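 HEK293, 2,000 cells/well, 10% dialyzed FBS; attach 4-5 hr 37C; pin compound or DMSO; o/n 37C/5% CO2; fluorescence 405/460 nm; triamterene-equivalent units.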

[13] = qHTS assay to test for compound auto fluorescence at 590 nm (red) in HEK293 cells (AID 720679)
How it was run: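 Intensity at 540nm excitation and 590nm emission is reported as Rose Bengal sodium-equivalent autofluorescence. Measurements followed overnight exposure (37C, 5% CO2) of HEK293 cells, 2,000 per well, to 23 nL compound.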

[14] = qHTS assay to test for compound auto fluorescence at 535 nm (green) in HEK293 cells (AID 720680)
[15] = qHTS assay to test for compound auto fluorescence at 460 nm (blue) in HEK293 cell free culture (AID 720681)
How it was run: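 Compounds were added to cell-free DMEM with 10% FBS and fluorescence read directly. The blue channel used 405 nm excitation and 460 nm emission, with triamterene as the reference fluorophore.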

[16] = qHTS assay to test for compound auto fluorescence at 535 nm (green) in HEK293 cell free culture (AID 720682)
How it was run: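 Fluorescein serves as the green reference fluorophore; each compound's intrinsic emission at 535 nm (excitation 485 nm) is reported as an equivalent amount of that dye, measured in serum-containing DMEM without cells.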

[17] = qHTS assay to test for compound auto fluorescence at 590 nm (red) in HEK293 cell free culture (AID 720683)
How it was run: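 Cell-free wells of DMEM with 10% FBS received compound, and intrinsic fluorescence was read at excitation/emission 540/590 nm. Values expressed as equivalence to Rose Bengal sodium.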

[18] = qHTS assay to test for compound auto fluorescence at 590 nm (red) in HepG2 cell free culture (AID 720684)
How it was run: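 Rose Bengal sodium served as the reference for red signal. Test compounds were dispensed into serum-containing MEM (10% FBS) without cells, and plates were read at 540/590 nm.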

[19] = qHTS assay to test for compound auto fluorescence at 460 nm (blue) in HepG2 cell free culture (AID 720685)
How it was run: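 Cell-free plates of MEM plus 10% FBS received 23 nL compound or DMSO vehicle; blue-channel (405/460 nm) intensity scored against triamterene as reference fluorophore.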

[20] = qHTS assay to test for compound auto fluorescence at 535 nm (green) in HepG2 cell free culture (AID 720686)
[21] = qHTS assay to test for compound auto fluorescence at 460 nm (blue) in HepG2 cells (AID 720687)
How it was run: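 HepG2 cells in MEM with 10% FBS, attached overnight at 37 C, were exposed to compound or DMSO for 1 hr at 37 C, 5% CO2. Blue fluorescence was read at 405/460 nm, with triamterene as reference fluorophore.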

[22] = qHTS assay to identify small molecule antagonists of the glucocorticoid receptor (GR) signaling pathway - cell viability counter screen (AID 720693); also: nearly all actives have a fitted effect of over 55% in size
[23] = qHTS assay for identifying genotoxic compounds that show differential cytotoxicity against isogenic chicken DT40 cell lines with known DNA damage response pathways - Rev3 mutant cell line (AID 743014); also: nearly all actives have a fitted effect of over 55% in size
[24] = qHTS assay for identifying genotoxic compounds that show differential cytotoxicity against isogenic chicken DT40 cell lines with known DNA damage response pathways - Rad54/Ku70 mutant cell line (AID 743015); also: nearly all actives have a fitted effect of over 60% in size
[25] = qHTS assay to identify small molecule antagonists of the androgen receptor (AR) signaling pathway - cell viability counter screen (AID 743033; also: nearly all actives have a fitted effect of over 45% in size)
[26] = qHTS assay to identify small molecule antagonists of the androgen receptor (AR) signaling pathway using the MDA cell line - cell viability counter screen (AID 743041; also: nearly all actives have a fitted effect of over 45% in size)
How it was run: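 Cytotoxicity counter screen: MDA-kb2 AR-luc cells, compound + R1881, 16 h, 37C, 0% CO2; CellTiter-Fluor added at 15.5 h, fluorescence read after 30 min.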

[27] = target: Estrogen receptor (Homo sapiens) (UniProt P03372); experiment: qHTS assay to identify small molecule antagonists of the estrogen receptor alpha (ER-alpha) signaling pathway (AID 743069; active = well fitted curve in the direction sought with a large enough effect in the signal ratio in the repeat runs, not every such curve was filed as active; the % refers to the signal ratio)
Sequence of Estrogen receptor (Homo sapiens) (P03372 whole entry, looked up): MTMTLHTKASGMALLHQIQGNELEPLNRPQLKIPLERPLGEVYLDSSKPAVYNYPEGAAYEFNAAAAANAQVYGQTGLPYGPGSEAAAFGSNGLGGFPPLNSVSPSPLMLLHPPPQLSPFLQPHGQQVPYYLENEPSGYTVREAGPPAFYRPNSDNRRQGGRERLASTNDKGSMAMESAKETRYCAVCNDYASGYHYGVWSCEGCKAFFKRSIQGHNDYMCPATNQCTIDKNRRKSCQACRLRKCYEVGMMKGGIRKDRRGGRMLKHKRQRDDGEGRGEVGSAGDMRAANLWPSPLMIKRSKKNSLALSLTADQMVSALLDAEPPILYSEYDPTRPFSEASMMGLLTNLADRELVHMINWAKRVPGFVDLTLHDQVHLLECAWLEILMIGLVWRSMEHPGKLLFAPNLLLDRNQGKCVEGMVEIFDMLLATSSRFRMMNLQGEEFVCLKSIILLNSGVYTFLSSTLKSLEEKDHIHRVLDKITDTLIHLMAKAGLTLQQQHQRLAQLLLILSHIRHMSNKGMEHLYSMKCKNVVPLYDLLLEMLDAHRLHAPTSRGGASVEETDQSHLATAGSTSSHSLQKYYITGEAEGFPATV
How it was run: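 Beta-lactamase FRET fluorescence is read after 2 hr at room temperature with LiveBLAzer B/G substrate. Before that, ER-alpha-bla HEK293 cells sit 4 hr after plating, then receive compound plus 17beta-estradiol and incubate 18 hr at 37C.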

[28] = qHTS assay to identify small molecule antagonists of the estrogen receptor alpha (ER-alpha) signaling pathway - cell viability counter screen (AID 743074; calls by dose curve;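 also: HEK293 cells carrying ER-alpha-UAS-bla reporter stimulated with 17beta-estradiol; nearly all actives have a fitted effect of over 45% in size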)
[29] = target: Estrogen receptor (Homo sapiens) (UniProt P03372); experiment: qHTS assay to identify small molecule agonists of the estrogen receptor alpha (ER-alpha) signaling pathway (AID 743075; calls by dose curve;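 also: HEK293 GripTite cells with ER-alpha and UAS-driven beta-lactamase reporter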)
[30] = target: Estrogen receptor (Homo sapiens) (UniProt P03372); experiment: qHTS assay to identify small molecule agonists of the estrogen receptor alpha (ER-alpha) signaling pathway using the BG1 cell line (AID 743079); also: nearly all actives have a fitted effect of over 20% in size
[31] = qHTS assay to identify small molecule antagonists of the estrogen receptor alpha (ER-alpha) signaling pathway using the BG1 cell line (AID 743080; calls by dose curve;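 also: BG1 cells stimulated with 17beta-estradiol alongside compound; series mostly up to about 70 µM; nearly all actives have a fitted effect of over 25% in size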)
How it was run: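 BG1Luc4E2, endogenous ER-alpha, 4xERE-luc; 5 d charcoal-stripped FBS, phenol red free; 24 h plating; cpd + 17beta-estradiol 21.5 h, 37 C/5% CO2; CellTiter-Fluor viability 30 min, then ONE-Glo luciferase 30 min RT.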

[32] = qHTS assay to identify small molecule antagonists of the estrogen receptor alpha (ER-alpha) signaling pathway using the BG1 cell line - cell viability counter screen (AID 743081);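 also: compound given together with 17beta-estradiol as the ER stimulus; series mostly up to about 70 µM; nearly all actives have a fitted effect of over 45% in size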
[33] = qHTS assay to identify aromatase inhibitors - cell viability counter screen (AID 743084);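 also: cells stimulated with testosterone during compound exposure; nearly all actives have a fitted effect of over 55% in size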
[34] = target: Aryl hydrocarbon receptor (Homo sapiens) (UniProt P35869); experiment: qHTS assay to identify small molecule that activate the aryl hydrocarbon receptor (AhR) signaling pathway (AID 743085);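 also: HG2L7.5c1 human HepG2 liver cells with stably integrated DRE-driven firefly reporter; series mostly up to about 70 µM; nearly all actives have a fitted effect of over 15% in size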
Sequence of Aryl hydrocarbon receptor (Homo sapiens) (P35869 whole entry, looked up): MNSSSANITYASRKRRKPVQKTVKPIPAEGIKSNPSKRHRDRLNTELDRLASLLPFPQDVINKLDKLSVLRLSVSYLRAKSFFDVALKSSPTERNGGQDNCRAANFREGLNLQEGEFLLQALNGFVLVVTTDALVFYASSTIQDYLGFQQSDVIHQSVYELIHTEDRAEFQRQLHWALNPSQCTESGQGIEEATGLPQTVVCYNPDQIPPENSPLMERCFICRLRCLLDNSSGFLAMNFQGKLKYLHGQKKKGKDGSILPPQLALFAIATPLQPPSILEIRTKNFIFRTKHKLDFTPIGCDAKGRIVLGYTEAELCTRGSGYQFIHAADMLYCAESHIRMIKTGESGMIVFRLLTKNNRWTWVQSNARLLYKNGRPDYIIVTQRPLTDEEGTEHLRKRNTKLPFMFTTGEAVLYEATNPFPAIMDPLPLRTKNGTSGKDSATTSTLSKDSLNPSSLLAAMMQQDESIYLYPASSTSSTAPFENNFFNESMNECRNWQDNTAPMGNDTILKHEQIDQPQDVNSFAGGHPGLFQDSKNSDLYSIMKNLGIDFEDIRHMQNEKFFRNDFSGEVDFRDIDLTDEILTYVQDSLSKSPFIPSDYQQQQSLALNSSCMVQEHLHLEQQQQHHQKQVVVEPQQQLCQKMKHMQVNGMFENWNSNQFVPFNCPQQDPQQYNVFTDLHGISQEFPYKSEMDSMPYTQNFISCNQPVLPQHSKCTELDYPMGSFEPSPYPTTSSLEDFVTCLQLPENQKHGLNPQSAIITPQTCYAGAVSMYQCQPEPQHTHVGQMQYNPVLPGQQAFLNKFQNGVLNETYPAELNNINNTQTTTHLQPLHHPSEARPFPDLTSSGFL
How it was run: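 Cell line HG2L7.5c1 (human hepatoma, 20× DRE-luc). Plated, 5 h 37C, compound/DMSO added, 24 h 37C. CellTiter-Fluor 30 min 37C → fluorescence; then ONE-Glo 30 min RT → luminescence.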

[35] = qHTS assay to identify small molecule that activate the aryl hydrocarbon receptor (AhR) signaling pathway - cell viability counter screen (AID 743086)
How it was run: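 HepG2-AhR-luc (HG2L7.5c1) cells, 4000/well, treated 24 h at 37 C with compound; viability measured as CellTiter-Fluor fluorescence after 30 min in the same wells as the luciferase read.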

[36] = target: Peroxisome proliferator-activated receptor gamma (Homo sapiens) (UniProt P37231); experiment: qHTS assay to identify small molecule agonists of the peroxisome proliferator-activated receptor gamma (PPARg) signaling pathway (AID 743094; active = well fitted activation curve with a large enough effect in the signal ratio in the repeat runs, not every such curve was filed as active; the % refers to the signal ratio)
Sequence of Peroxisome proliferator-activated receptor gamma (Homo sapiens) (P37231 whole entry, looked up): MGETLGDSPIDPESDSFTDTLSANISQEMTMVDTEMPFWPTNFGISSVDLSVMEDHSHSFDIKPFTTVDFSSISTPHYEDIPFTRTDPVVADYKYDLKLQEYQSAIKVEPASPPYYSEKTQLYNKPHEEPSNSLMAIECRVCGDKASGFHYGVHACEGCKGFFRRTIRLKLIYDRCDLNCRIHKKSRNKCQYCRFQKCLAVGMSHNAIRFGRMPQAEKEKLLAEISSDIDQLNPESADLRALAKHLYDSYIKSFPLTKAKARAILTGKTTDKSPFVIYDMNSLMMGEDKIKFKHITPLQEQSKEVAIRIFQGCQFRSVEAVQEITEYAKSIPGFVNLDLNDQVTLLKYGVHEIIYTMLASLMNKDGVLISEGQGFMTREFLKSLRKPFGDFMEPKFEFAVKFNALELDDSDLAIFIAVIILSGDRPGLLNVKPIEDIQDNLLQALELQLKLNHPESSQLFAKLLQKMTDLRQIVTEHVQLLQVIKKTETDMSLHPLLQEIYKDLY
How it was run: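 Agonist activity was taken from a beta-lactamase reporter (FRET substrate, 1 h at room temperature) in HEK293H cells carrying a PPARg UAS-bla construct. Compounds in DMSO were incubated 17 h at 37C after a 5 h cell pre-incubation.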

[37] = qHTS assay to identify small molecule phospholipidosis (PLD) inducers (AID 1259344; active = well fitted curve in the direction sought with a large enough effect; an effect the other way counts as inactive or inconclusive)
How it was run: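 Read-out is LipidTOX Red fluorescence (ex 595/em 615) imaged in HepG2 cells after 24 h compound exposure at 37 C, with Hoechst nuclear counterstain (ex 352/em 461) allowing per-cell normalisation.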

[38] = target: Nuclear receptor subfamily 1 group I member 2 (Rattus norvegicus) (UniProt Q9R1A7); experiment: Rat pregnane X receptor (rPXR) activation by small molecules, qHTS assay (AID 1346983); settings: rPXR luciferase reporter cells, One-Glo luminescence, 24 h; max activation: active compounds read high; also: nearly all actives have a fitted effect of over 20% in size
Sequence of Nuclear receptor subfamily 1 group I member 2 (Rattus norvegicus) (Q9R1A7 whole entry, looked up): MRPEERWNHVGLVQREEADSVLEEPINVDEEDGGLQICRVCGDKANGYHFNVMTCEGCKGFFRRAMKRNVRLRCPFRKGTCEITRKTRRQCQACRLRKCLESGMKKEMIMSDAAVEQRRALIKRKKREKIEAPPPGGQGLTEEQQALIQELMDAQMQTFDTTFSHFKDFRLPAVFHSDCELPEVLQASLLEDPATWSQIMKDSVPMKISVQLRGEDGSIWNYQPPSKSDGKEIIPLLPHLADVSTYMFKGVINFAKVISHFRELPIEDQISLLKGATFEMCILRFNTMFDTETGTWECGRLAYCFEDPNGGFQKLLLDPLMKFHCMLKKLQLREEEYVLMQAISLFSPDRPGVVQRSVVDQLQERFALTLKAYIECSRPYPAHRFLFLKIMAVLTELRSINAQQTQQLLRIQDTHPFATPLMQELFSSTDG
How it was run: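 Cell-based rPXR activation assay: rPXR cells, 2,000 per well, rested 5hr at 37 C, then exposed to compounds in DMSO for 24 hr at 37 C. Luciferase activity read by One-Glo luminescence after 30 min at room temperature.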

[39] = target: Nuclear receptor subfamily 1 group I member 2 (Homo sapiens) (UniProt O75469); experiment: CYP3A4 induction through human pregnane X receptor (PXR) by small molecules, qHTS assay (AID 1346984); also: nearly all actives have a fitted effect of over 40% in size
How it was run: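 Read-out is luminescence after One-Glo addition, following a 3 hr, 37C incubation with Luciferin-IPA CYP3A4 substrate (3uM final). Before that, compounds were on DPX-2 cells (HepG2 co-transfected with PXR element plus CYP3A4-promoter luciferase) for 24 hr at 37C.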

[40] = target: Nuclear receptor subfamily 1 group I member 2 (Homo sapiens) (UniProt O75469); experiment: Human pregnane X receptor (PXR) activation by small molecules, qHTS assay (AID 1346985); also: nearly all actives have a fitted effect of over 40% in size
How it was run: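 DPX-2 cells (HepG2 co-transfected with a PXR response element and a CYP3A4-promoter luciferase construct) were seeded at 2,000 per well, rested 5 hr at 37C, then exposed to DMSO-dissolved compounds for 24 hr. Activation was read as luciferase luminescence.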
% is scaled to controls: 0 for no effect and ±100 for the full control effect.

N=C(N)c1ccc(CS(=O)(=O)F)cc1
inactive: Potency [1] | Potency [2] | Potency [3] | Potency [4] | Potency [5] | Potency [6]

CCCN(CCC)CCc1ccc(O)c(O)c1
inactive: Potency [1] | Potency [2] | Potency [3] | Potency [4] | Potency [5] | Potency [6]

C[C@]12N[C@H](Cc3ccccc31)c1ccccc12
inactive: Potency [7] | Potency [8] | Potency [9] | Potency [10] | outcome [11] | Potency [12] | outcome [13] | Potency [14] | Potency [15] | Potency [16] | outcome [17] | outcome [18] | Potency [19] | Potency [20] | Potency [21] | Potency [22] | Potency [23] | Potency [24] | Potency [25] | Potency [26] | Potency [27] | Potency [28] | Potency [29] | Potency [30] | Potency [31] | Potency [32] | Potency [33] | Potency [34] | Potency [35] | Potency [36] | Potency [1] | Potency [2] | Potency [3] | Potency [4] | Potency [5] | Potency [6] | Potency [37] | max activation [38] -5.86% | Potency [39] | Potency [40]

Reference: PubChem BioAssay (Tox21)
